Experimental data taken from PubChem BioAssay AID1159580 (chemical genetic matrix, 2015).
The whole screen tested about 5,500 compounds, of which about 2,000 (36%) were called active. Not shown: some 18% with an inconclusive outcome. No stated cut-off is given here; in the data, active means normalized growth mostly below about 0.91 (no sharp cut-off); inconclusive means no clear call, values can overlap the other calls; inactive means mostly above about 0.92. Some of the results follow.

Assay: chemical genetic growth profiling, strain panel (AID 1159580);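 further: tested at 20 µM; growth read once vehicle control cultures reached saturation at 30 °C; 1 = growth at the plate median or of vehicle wells; lower values mean less growth of the strain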
Conditions: S. cerevisiae deletion strains, growth OD

Measured: normalized growth

COC1=CC(=O)C(O)=C/C1=C\C=C\c1ccccc1
active: locus YAL021C, strain ccr4, hits give low values 0.0637 | locus YAL026C, strain drs2, hits give low values 0.0627 | locus YAL030W, strain snc1, hits give low values 0.0587 | locus YBL061C, strain skt5, hits give low values 0.0684 | locus YBR009C, strain hhf1, hits give low values 0.0623 | locus YBR023C, strain chs3, hits give low values 0.075 | locus YBR171W, strain sec66, hits give low values 0.0792 | locus YBR231C, strain swc5, hits give low values 0.0663 | locus YBR279W, strain paf1, hits give low values 0.068 | locus YCL011C, strain gbp2, hits give low values 0.0594 | locus YCL016C, strain dcc1, hits give low values 0.0807 | locus YCL061C, strain MRC1, hits give low values 0.0651 | locus YCL069W, strain vba3, hits give low values 0.064 | locus YCR088W, strain abp1, hits give low values 0.0619 | locus YDL005C, strain med2, hits give low values 0.0757 | locus YDL040C, strain nat1, hits give low values 0.244 | locus YDR001C, strain nth1, hits give low values 0.0607 | locus YDR069C, strain doa4, hits give low values 0.068 | locus YDR137W, strain rgp1, hits give low values 0.292 | locus YDR159W, strain sac3, hits give low values 0.166 | locus YDR195W, strain ref2 0.115 | locus YDR297W, strain sur2, hits give low values 0.0591 | locus YDR334W, strain swr1, hits give low values 0.0652 | locus YDR335W, strain msn5, hits give low values 0.0631 | locus YDR392W, strain spt3, hits give low values 0.0929 | locus YEL003W, strain gim4, hits give low values 0.0583 | locus YEL037C, strain rad23, hits give low values 0.0597 | locus YEL061C, strain CIN8 (second series), hits give low values 0.064 | locus YER015W, strain faa2, hits give low values 0.0626 | locus YER016W, strain bim1, hits give low values 0.0792 | locus YER111C, strain swi4, hits give low values 0.076 | locus YER155C, strain BEM2 (second series), hits give low values 0.0935 | locus YFR010W, strain ubp6, hits give low values 0.0686 | locus YGL167C, strain pmr1, hits give low values 0.0977 | locus YGL173C, strain kem1, hits give low values 0.0694 | locus YGL227W, strain vid30, hits give low values 0.0665 | locus YGL240W, strain doc1, hits give low values 0.0868 | locus YGL253W, strain hxk2, hits give low values 0.0562 | locus YHR013C, strain ard1, hits give low values 0.205 | locus YHR027C, strain rpn1, hits give low values 0.064 | locus YHR030C, strain SLT2, hits give low values 0.114 | locus YHR079C, strain IRE1, hits give low values 0.111 | locus YHR142W, strain chs7, hits give low values 0.0751 | locus YJL092W, strain hpr5, hits give low values 0.0609 | locus YJL095W, strain BCK1 (second series), hits give low values 0.0603 | locus YJL095W, strain BCK1, hits give low values 0.104 | locus YJL115W, strain asf1, hits give low values 0.0766 | locus YJL129C, strain trk1, hits give low values 0.0861 | locus YJL154C, strain vps35, hits give low values 0.0623 | locus YJL164C, strain tpk1, hits give low values 0.0609 | locus YJL166W, strain qcr8, hits give low values 0.0637 | locus YJL187C, strain SWE1, hits give low values 0.0601 | locus YJR066W, strain TOR1, hits give low values -0.00301 | locus YKL160W, strain elf1, hits give low values 0.073 | locus YKR026C, strain gcn3, hits give low values 0.0653 | locus YKR091W, strain srl3, hits give low values 0.0623 | locus YLL001W, strain dnm1, hits give low values 0.0646 | locus YLL026W, hits give low values 0.0594 | locus YLL041C, strain sdh2, hits give low values 0.0594 | locus YLR027C, strain aat2, hits give low values 0.0574 | locus YLR113W, strain HOG1, hits give low values 0.173 | locus YLR221C, strain rsa3, hits give low values 0.0618 | locus YLR258W, strain gsy2, hits give low values 0.0601 | locus YLR262C, strain YPT6 (second series), hits give low values 0.0834 | locus YLR320W, strain mms22, hits give low values 0.0845 | locus YLR342W, strain FKS1, hits give low values 0.0656 | locus YLR357W, strain rsc2, hits give low values 0.127 | locus YLR370C, strain arc18, hits give low values 0.0611 | locus YLR384C, strain iki3, hits give low values 0.0607 | locus YML120C, strain ndi1, hits give low values 0.0568 | locus YMR058W, strain fet3, hits give low values 0.0632 | locus YMR125W, strain sto1, hits give low values 0.0692 | locus YMR129W, hits give low values 0.0614 | locus YMR205C, strain PFK2, hits give low values 0.088 | locus YMR231W, strain pep5, hits give low values 0.068 | locus YNL071W, strain lat1, hits give low values 0.0619 | locus YNL183C, strain NPR1, hits give low values -0.000893 | locus YNL209W, strain ssb2, hits give low values 0.0644 | locus YNL248C, strain rpa49, hits give low values 0.0693 | locus YNL322C, strain KRE1 (second series), hits give low values 0.068 | locus YNR049C, strain mso1, hits give low values 0.0603 | locus YOR001W, strain rrp6, hits give low values 0.069 | locus YOR070C, strain gyp1, hits give low values 0.0623 | locus YOR080W, strain dia2, hits give low values 0.0977 | locus YOR083W, strain WHI5, hits give low values 0.0654 | locus YOR106W, strain vam3, hits give low values 0.0683 | locus YOR231W, strain MKK1, hits give low values 0.109 | locus YOR265W, strain rbl2, hits give low values 0.0614 | locus YOR270C, strain vph1, hits give low values 0.0968 | locus YOR290C, strain snf2, hits give low values 0.0813 | locus YPL051W, strain arl3, hits give low values 0.0697 | locus YPL078C, strain atp4, hits give low values 0.0641 | locus YPL106C, strain sse1, hits give low values 0.102 | locus YPL240C, strain hsp82, hits give low values 0.0581 | locus YPL256C, strain CLN2, hits give low values 0.131
